ADAM17 inh = inhibits human ADAM17; actives 0.83% (n = 370,000); P78536; recombinant ADAM17, EDANS/DABCYL FRET peptide cleavage; inhibition, % at 6.95 µM;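 active = inhibition above the mean of compounds lying between control limits plus 3 SD, set per campaign, cut at about 8.5% in these data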
NR3A LBD binder = modulators (binders) of human NR3A ligand-binding domain | actives 2.5% (n = 340,000) | Tm shift relative to glycine control, % at 25 µM | NR3A LBD differential scanning fluorimetry, Tm shift; 0% = protein alone, 100% = glycine-bound protein | AID 1259313;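 active = melting temperature shift of at least 10% of the positive control shift, at one fixed dose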
ADAM10 inh = ADAM10 inhibition, QFRET primary screen; AID 720582; actives 0.62% (n = 370,000); O14672; inhibition, % at 7 µM; recombinant ADAM10, EDANS/DABCYL FRET peptide cleavage, 3 h;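 active = inhibition above a per-campaign cutoff equal to the mean of compounds falling between control-based bounds plus 3 SD, cut at about 20% in these data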
sPLA2-III inh = Blocks human group III sPLA2 activity; QFRET BODIPY PC-A2 liposome hydrolysis, fluorescence; inhibition, % at 12.2 µM; actives 0.56% (n = 370,000); AID 743126;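 active = inhibition above mean plus 3 SD of compounds lying within the high and low control bounds, cut at about 19% in these data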
Target sequence (Q9NZ20 whole entry, looked up): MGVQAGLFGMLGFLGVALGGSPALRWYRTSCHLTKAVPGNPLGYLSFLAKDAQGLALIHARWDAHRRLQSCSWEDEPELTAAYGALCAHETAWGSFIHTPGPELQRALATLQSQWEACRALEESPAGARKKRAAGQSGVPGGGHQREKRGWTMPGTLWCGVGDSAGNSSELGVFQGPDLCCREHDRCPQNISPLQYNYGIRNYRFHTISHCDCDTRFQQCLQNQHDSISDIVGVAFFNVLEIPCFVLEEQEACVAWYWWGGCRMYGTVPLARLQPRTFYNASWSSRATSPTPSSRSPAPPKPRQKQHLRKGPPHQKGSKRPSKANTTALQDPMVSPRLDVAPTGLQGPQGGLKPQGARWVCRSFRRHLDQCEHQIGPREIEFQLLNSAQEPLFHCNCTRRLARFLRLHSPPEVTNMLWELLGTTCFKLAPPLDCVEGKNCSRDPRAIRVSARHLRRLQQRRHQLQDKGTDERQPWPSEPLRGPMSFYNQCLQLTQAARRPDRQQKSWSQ
FAS TE block = FAS thioesterase (human) inhibition; P49327; inhibition, % at 15 µM; recombinant FAS-TE, OMFH fluorogenic substrate, fluorescence endpoint; actives 0.67% (n = 360,000); AID 602261;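 active = compounds whose normalised, plate-corrected inhibition of enzyme fluorescence in the single-dose primary screen is 50% or more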
FAS-TE conf = FAS thioesterase (human) inhibition, confirmation | recombinant FAS-TE, OMFH fluorogenic substrate, fluorescence | shares compounds with FAS TE block | actives 45% (n = 2,300) | inhibition, % at 15 µM;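 active = compounds inhibiting the enzyme by at least 50% at 15 µM in any one of the replicates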
A number is an active result; 0 = inactive; - = not tested or not shown. Rows were chosen to be rich in hits. Some 4.3% of all compounds tested hit in one or more screens of this group.

SMILES | ADAM17 inh | NR3A LBD binder | ADAM10 inh | sPLA2-III inh | FAS TE block | FAS-TE conf
Cc1cccc(C)c1-n1nnnc1C(c1cc2ccccc2o1)N1CCC(n2c(=O)[nH]c3ccccc32)CC1 (stereo unspecified) | 0 | - | 0 | 0 | 81.4 | 0
CC[C@]12CCN(CC3(O)CC3)[C@H](Cc3ccc(O)cc31)C2(C)C | 0 | - | 0 | 0 | - | -
CCOC(=O)[C@]12Cc3cc(Cl)ccc3[C@H]1N(CC(=O)OC)C(=O)c1ccccc12 | - | - | - | - | 55.4 | 0
CCOC(=O)[C@]12Cc3cc(Cl)ccc3[C@H]1N(Cc1ccccc1)C(=O)c1cc(OC)ccc12 | 0 | - | 0 | 0 | 0 | -
CCOC(=O)[C@]12Cc3cc(OC)ccc3[C@H]1N(C(C)C)C(=O)c1cc(OC)ccc12 | 0 | - | 0 | 0 | 0 | -
Cc1cc(O)c2c(c1)C(=O)[C@@]13C(=C2O)C(=O)[C@H]2C(O)[C@@H]1[C@H]1C(O)[C@@H]3C(=O)C3=C(O)c4c(O)cc(C)cc4C(=O)[C@@]312 (stereo partly specified) | 0 | - | 0 | 0 | - | -
CC(C)n1c(=O)c(C=Nc2ccc(S(N)(=O)=O)cc2)c(O)n(Cc2ccco2)c1=O | 0 | 0 | 0 | 0 | 0 | -
O=C(N/N=C/c1c(O)n(C2CCCCC2)c(=S)[nH]c1=O)c1ccccc1O | 0 | 21.8 | 0 | 0 | 55.4 | 41.9
CCOC(=O)[C@]12Cc3cc(Cl)ccc3[C@H]1N(C(C)C)C(=O)c1ccccc12 | 0 | - | 0 | 0 | 67.6 | 0
O=C1NCN(c2ccccc2)C12CCN(C(c1cc3ccccc3o1)c1nnnn1-c1ccc3c(c1)OCCO3)CC2 (stereo unspecified) | 0 | - | 0 | 0 | 74.2 | 0
O=[N+]([O-])c1ccc(NCc2ccc(Cl)cc2)c2ccncc12 | 0 | 0 | 0 | 0 | 73.0 | 58.4
CC(=O)N1c2ccccc2C(c2ccccc2)=NCC1C(=O)NC1CCCCC1 (stereo unspecified) | 0 | - | 0 | 0 | - | -
CCOC(=O)[C@]12Cc3cc(OC)ccc3[C@H]1N(C)C(=O)c1ccccc12 | 0 | - | 0 | 0 | 0 | -
C=CC1C[N+]2(C)CCC1CC2C(O)c1ccnc2ccccc12 (stereo unspecified) | 0 | - | 0 | 0 | - | -
CC(C)(C)n1nnnc1C(c1cccc2ccccc12)N1CCC2(CC1)C(=O)NCN2c1ccccc1 (stereo unspecified) | 0 | - | 0 | 0 | 76.8 | 0
CC(C)n1c(=O)c(C=Nc2cccc([N+](=O)[O-])c2)c(O)n(CCc2ccccc2)c1=O | 0 | 0 | 0 | 0 | 57.2 | 0
O=c1[nH]c2ccccc2n1C1CCN(C(CCc2ccccc2)c2nnnn2C2CCCC2)CC1 (stereo unspecified) | 0 | - | 0 | 0 | 0 | -
CCOC(=O)[C@]12Cc3cc(Cl)ccc3[C@H]1N(C)C(=O)c1ccccc12 | 0 | - | 0 | 0 | 0 | -
COc1ccc(C(c2nnnn2-c2c(C)cccc2C)N2CCC3(CC2)C(=O)NCN3c2ccccc2)cc1 (stereo unspecified) | 0 | - | 0 | 0 | 50.5 | 0
CCC(C)c1cnc(CC(C)C)c(=O)n1O (stereo unspecified) | 0 | - | 0 | 0 | 0 | -
CC(C)(C)n1nnnc1C1CN=C(c2ccccc2)c2cc(Cl)ccc2N1 (stereo unspecified) | 0 | - | 0 | 0 | - | -
O=C1NCN(c2ccccc2)C12CCN(C(c1cccc3ccccc13)c1nnnn1-c1ccc3c(c1)OCCO3)CC2 (stereo unspecified) | 0 | - | 0 | 0 | 87.5 | 0
CCCCCN1C(=O)c2cc(OC)ccc2[C@@]2(C(=O)OCC)Cc3cc(Cl)ccc3[C@@H]12 | 0 | - | 0 | 0 | 85.3 | 0
Cc1cccc(C)c1-n1nnnc1C(c1ccccc1OC(F)(F)F)N1CCC(n2c(=O)[nH]c3ccccc32)CC1 (stereo unspecified) | 0 | - | 0 | 0 | 54.2 | 0
Cn1cc(P(=S)(c2ccccc2)c2ccccc2)c2ccccc21 | 0 | - | 0 | 0 | - | -
O=c1[nH]c2ccccc2n1C1CCN(C(c2cccc3ccccc23)c2nnnn2Cc2ccccc2)CC1 (stereo unspecified) | 0 | - | 0 | 0 | 80.2 | 0
Fc1cccc(-c2ccc3c(c2)CN(C(=S)NCCc2ccccc2)Cc2cnnn2-3)c1 | 0 | - | 0 | 0 | 0 | -
O=C1NCN(c2ccccc2)C12CCN(C(c1ccccc1)c1nnnn1-c1ccc3c(c1)OCCO3)CC2 (stereo unspecified) | 0 | - | 0 | 0 | 0 | -

Compound activity from PubChem.
